Screening data as filed in PubChem.
TDP1 cell noCPT: qHTS for Inhibitors of human tyrosyl-DNA phosphodiesterase 1 (TDP1): qHTS in cells in absence of CPT; Potency, µM (titrated, usually from 46.2 µM), hits mostly inhibitors; DT40 Tdp1-/- hTDP1 cells, no CPT, ATP luminescence, 48 h; AID 686978, 2013; hit rate 15% among 420,000; note: nearly all actives have a fitted effect of over 55% in size
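Growth of hTDP1-complemented DT40 Tdp1-knockout cells is measured by ATP luminescence after at least 48 hr compound exposure at 37 °C, with DMSO substituting for the 20 nM CPT used in the parallel screen.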
IL-1B inflam inh: inhibitors of inflammasome signaling (IL-1 beta secretion) | activity change, % at 57.5 µM | AID 743279 | THP-1 LPS/ATP IL-1B secretion, AlphaLISA, 16 h; active compounds read low | hit rate 4.7% among 360,000; in the data active = activity change below about -50%; inconclusive = mostly about -30% to -49%
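Secreted IL-1B measured by AlphaLISA bead assay after 16 h compound exposure of THP-1 cells; compounds (final up to 57.5 uM) added 1 h before LPS (250 ng/mL) and ATP (1.25 mM) stimulation; lower signal means less secretion.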
HepG2 tox: kills HepG2 cells in TGF-b inhibitor counter-screen | Potency, µM (top dose mostly 46.1 µM), actives largely listed as cytotoxic | HepG2 CAGA-GFP viability, ATP luminescence, 18 h | hit rate 0.76% among 410,000
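HepG2 CAGA-GFP cells (1000/well, DMEM with 1% FBS) received compound, then TGF-beta at 500 pg/mL final, and were incubated 18 hours at 37 degrees C. Viability was read by CellTiter-Glo luminescence. Media-only wells were set as complete cell-killing and DMSO as no toxicity.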
TDP1 cell CPT: DT40-hTDP1 cell growth loss with CPT; Potency, µM (top dose mostly 46.2 µM), hits mostly inhibitors; chicken DT40 Tdp1-/-;hTDP1 cells + 20 nM CPT, ATP luminescence, 48 h; hit rate 12% among 420,000; note: nearly all actives have a fitted effect of over 55% in size
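Cell growth measured by CellTiter-Glo luminescence after a minimum 48 h, 37 C compound exposure with 20 nM CPT in Tdp1-knockout DT40 cells stably expressing hTDP1, seeded 400/well; qHTS titration format.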
TGFb SMAD3 inh: inhibitors of TGF-b signaling. Potency, µM (series often up to 46.1 µM), hits mostly inhibitors. hit rate 1.2% among 410,000. HepG2 CAGA-GFP TGF-b/SMAD3 reporter, GFP fluorescence, 18 h; TGF-beta stimulated, 500 pg/mL final; note: nearly all actives have a fitted effect of over 65% in size
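Per well, imaged GFP fluorescence of HEPG2 CAGA-GFP cells gives the signal; cells get compound, then TGF-beta (500 pg/mL final), 18 h at 37 degrees C; %Activity versus -TGF-beta and +DMSO controls.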
TDP1 inh: blocks human tyrosyl-DNA phosphodiesterase 1 | Q9NUW8 | hit rate 0.28% among 350,000 | AID 485290 | Potency, µM (titrated, usually from 130 µM), actives largely listed as inhibitors | recombinant TDP1, AlphaScreen DNA substrate cleavage; note: nearly all actives have a fitted effect of over 40% in size
Target sequence (Q9NUW8 whole entry, looked up): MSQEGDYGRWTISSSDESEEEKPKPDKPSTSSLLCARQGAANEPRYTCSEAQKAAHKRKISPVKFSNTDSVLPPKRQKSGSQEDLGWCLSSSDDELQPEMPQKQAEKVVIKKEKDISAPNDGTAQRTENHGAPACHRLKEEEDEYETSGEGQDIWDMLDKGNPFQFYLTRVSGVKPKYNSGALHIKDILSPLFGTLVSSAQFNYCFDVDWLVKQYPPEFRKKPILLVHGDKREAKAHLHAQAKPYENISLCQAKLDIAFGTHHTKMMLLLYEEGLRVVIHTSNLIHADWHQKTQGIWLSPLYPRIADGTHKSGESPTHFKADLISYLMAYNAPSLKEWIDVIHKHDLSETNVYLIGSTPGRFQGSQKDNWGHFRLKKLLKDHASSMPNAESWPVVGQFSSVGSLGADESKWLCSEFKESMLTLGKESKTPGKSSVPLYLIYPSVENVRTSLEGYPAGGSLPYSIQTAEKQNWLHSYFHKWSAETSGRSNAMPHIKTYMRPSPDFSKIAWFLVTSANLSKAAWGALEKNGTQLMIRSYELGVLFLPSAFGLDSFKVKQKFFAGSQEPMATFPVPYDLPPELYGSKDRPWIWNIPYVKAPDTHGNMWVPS
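Signal: AlphaScreen proximity between streptavidin donor and anti-FITC acceptor beads on intact substrate. Reaction: Tdp1 1 nM, substrate 15 nM final, 5 min RT after 15 min compound preincubation.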
A number is an active result; [ ] = remark or other dose. A selection: hits, their analogues and other compounds. The true share with any hit is near 18%. Unless noted, calls come from the whole dose curve; as a rule, active = well fitted curve in the direction sought with a large enough effect; inconclusive = small, poorly fitted or top-dose-only effect, or another doubt; inactive = no such curve, though single readings can be large; an effect the other way counts as inactive or inconclusive.

Results for CCOC(=O)c1cc(-c2ccc(C)cc2)n(CCC(=O)NCc2ccccc2)c1C ?
TDP1 cell noCPT: inconclusive; HepG2 tox: inactive; TDP1 cell CPT: inconclusive; TGFb SMAD3 inh: inactive; TDP1 inh: inactive

What do the screens show for `O=C(NC1CCCCC1)c1ccc(-n2cnnn2)cc1`?
TDP1 cell noCPT: inactive; IL-1B inflam inh: inactive; HepG2 tox: inactive; TDP1 cell CPT: inconclusive; TGFb SMAD3 inh: inactive

How did COc1cc(-c2nc3cc(C)ccn3c2NC2CCCCC2)ccc1-c1ccc(C(C)=O)cc1 do in these assays?
TDP1 cell noCPT: 7.31µM; IL-1B inflam inh: inconclusive; HepG2 tox: inactive; TDP1 cell CPT: 13µM; TGFb SMAD3 inh: inconclusive; TDP1 inh: inactive

How did COc1ccccc1Nc1nc(NCC2CCCO2)c2ccccc2n1 (stereo unspecified) do in these assays?
TDP1 cell noCPT: 20.6µM; HepG2 tox: inactive; TDP1 cell CPT: 23.1µM; TGFb SMAD3 inh: inconclusive; TDP1 inh: inactive

What do the screens show for `COc1ccc(-c2csc(NC(=O)Cc3ccccc3F)n2)c(OC)c1`?
TDP1 cell noCPT: inconclusive; IL-1B inflam inh: -60; HepG2 tox: inactive; TDP1 cell CPT: inconclusive; TGFb SMAD3 inh: inconclusive

Results for Cc1ccc(Cl)cc1Nc1nc(N2CCOCC2)nc(N2CCOCC2)n1 ?
TDP1 cell noCPT: inconclusive; IL-1B inflam inh: -54; HepG2 tox: inactive; TDP1 cell CPT: inconclusive; TGFb SMAD3 inh: inactive; TDP1 inh: inactive

What do the screens show for `COc1cc(-c2cc(O)c(-c3ccc4ccccc4n3)c(=O)[nH]2)cc(OC)c1OC`?
TDP1 cell noCPT: 15µM; IL-1B inflam inh: inactive; HepG2 tox: inactive; TDP1 cell CPT: inconclusive; TGFb SMAD3 inh: inactive

How did O=C(c1ccc(-n2cccn2)cc1)N1CCc2c([nH]c3ccccc23)C1c1ccccn1 (stereo unspecified) do in these assays?
TDP1 cell noCPT: inconclusive; IL-1B inflam inh: inactive; HepG2 tox: inactive; TDP1 cell CPT: inconclusive; TGFb SMAD3 inh: inactive; TDP1 inh: inactive

Results for CC(C)(C)S(=O)N1Cc2cc(C(=O)NCc3ccc4c(c3)OCO4)nc(-c3cccc(-c4cc5ccccc5o4)c3)c2[C@@H]1CCO (stereo partly specified) ?
TDP1 cell noCPT: inconclusive; IL-1B inflam inh: inactive; HepG2 tox: inactive; TDP1 cell CPT: inconclusive; TGFb SMAD3 inh: inconclusive

Results for CCCCCc1ccc(-c2cn(CC3CCCCC3)nn2)cc1 ?
TDP1 cell noCPT: 8.91µM; IL-1B inflam inh: inactive; HepG2 tox: inactive; TDP1 cell CPT: inconclusive; TGFb SMAD3 inh: inactive

How did CC(=O)c1ccc(F)c(-c2cc(C)cc3c2OC(CNC(=O)Cn2nc(C)nc2C)C3)c1 (stereo unspecified) do in these assays?
TDP1 cell noCPT: inactive; TDP1 cell CPT: inactive[9.04 µM]

What do the screens show for `Cc1nc(N2CCCC2)c2c(C(=O)Nc3cccc(Cl)c3C)c(C)oc2n1`?
TDP1 cell noCPT: inconclusive; HepG2 tox: inactive; TDP1 cell CPT: inconclusive; TGFb SMAD3 inh: inactive; TDP1 inh: inactive

Results for COCc1cc(C)nc(SCC(=O)Nc2ccccc2C)c1C#N ?
TDP1 cell noCPT: 5.8µM; IL-1B inflam inh: inactive; HepG2 tox: inactive; TDP1 cell CPT: 7.31µM; TGFb SMAD3 inh: inactive; TDP1 inh: inactive

What do the screens show for `Cc1ccnc(SCc2ccc(C(=O)O)cc2)n1`?
TDP1 cell noCPT: inconclusive; IL-1B inflam inh: inactive; HepG2 tox: inactive; TDP1 cell CPT: inconclusive; TGFb SMAD3 inh: inactive

Results for COC(=O)c1ccc(NC(=O)c2c(-c3ccccc3)c(-c3ccccc3)nn(C)c2=O)cc1 ?
TDP1 cell noCPT: inactive; HepG2 tox: inactive; TDP1 cell CPT: inactive; TGFb SMAD3 inh: inactive; TDP1 inh: inactive

How did CCCOc1cccc(-c2cc(C(=O)N/N=C/c3cccnc3)c3ccccc3n2)c1 do in these assays?
TDP1 cell noCPT: 8.2µM; IL-1B inflam inh: inactive; HepG2 tox: inactive; TDP1 cell CPT: 9.2µM; TGFb SMAD3 inh: inconclusive; TDP1 inh: inactive
